Screens: PubChem, The Scripps Research Institute Molecular Screening Center
Most compounds without a hit are left out; they make up all but 2.4% or so of the library.
PLC-gamma1 inh – PLC-gamma1 (human) inhibition, primary screen; P19174; purified PLC-gamma1, fluorogenic substrate, fluorescence; inhibition, % at 12.2 µM; 370,000 tested, 0.84% active; AID 720700; in the data active means inhibition above about 9.5%
LEDGF integ inh – blocks HIV-1 LEDGF/p75-dependent DNA integration | TR-FRET IN-LEDGF/p75 DNA integration, Eu/Cy5 | inhibition, % at 3.7 µM | 370,000 tested, 0.64% active | AID 743269;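 active means inhibition above the screen-wide mean plus 3 SD, cut at about 13% in these data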;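 further: signal is the Cy5 over europium emission ratio at 671 and 618 nm; 0% = plate median of compound wells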
MBD2 DNA inh – inhibitors of human MBD2 binding to methylated oligonucleotide; Q9UBB5; TR-FRET; inhibition, % at 4.4 µM; 370,000 tested, 0.31% active; AID 686964; in the data active means inhibition above about 13%
UHRF1 MBD2 ctr – UHRF1 methyl-DNA binding inhibition. Q96T88. UHRF1 binding to methylated oligo, TR-FRET. inhibition, % at 4.4 µM. 370,000 tested, 0.75% active. AID 687016; in the data active means inhibition above about 21%;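 further: UHRF1 SRA domain binding a hemimethylated CpG hairpin DNA probe; 0% = median of test compound wells and 100% = reference inhibitor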
PLCb3 inh – inhibitors of human phospholipase C beta3; Q01970; Purified PLC-beta3, fluorogenic substrate, fluorescence; inhibition, % at 12.2 µM; 370,000 tested, 0.18% active; AID 720704; in the data active means inhibition above about 11%;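 further: 0% = median of compound wells on plate and 100% = full blocker control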
Target sequence (Q01970 whole entry, looked up): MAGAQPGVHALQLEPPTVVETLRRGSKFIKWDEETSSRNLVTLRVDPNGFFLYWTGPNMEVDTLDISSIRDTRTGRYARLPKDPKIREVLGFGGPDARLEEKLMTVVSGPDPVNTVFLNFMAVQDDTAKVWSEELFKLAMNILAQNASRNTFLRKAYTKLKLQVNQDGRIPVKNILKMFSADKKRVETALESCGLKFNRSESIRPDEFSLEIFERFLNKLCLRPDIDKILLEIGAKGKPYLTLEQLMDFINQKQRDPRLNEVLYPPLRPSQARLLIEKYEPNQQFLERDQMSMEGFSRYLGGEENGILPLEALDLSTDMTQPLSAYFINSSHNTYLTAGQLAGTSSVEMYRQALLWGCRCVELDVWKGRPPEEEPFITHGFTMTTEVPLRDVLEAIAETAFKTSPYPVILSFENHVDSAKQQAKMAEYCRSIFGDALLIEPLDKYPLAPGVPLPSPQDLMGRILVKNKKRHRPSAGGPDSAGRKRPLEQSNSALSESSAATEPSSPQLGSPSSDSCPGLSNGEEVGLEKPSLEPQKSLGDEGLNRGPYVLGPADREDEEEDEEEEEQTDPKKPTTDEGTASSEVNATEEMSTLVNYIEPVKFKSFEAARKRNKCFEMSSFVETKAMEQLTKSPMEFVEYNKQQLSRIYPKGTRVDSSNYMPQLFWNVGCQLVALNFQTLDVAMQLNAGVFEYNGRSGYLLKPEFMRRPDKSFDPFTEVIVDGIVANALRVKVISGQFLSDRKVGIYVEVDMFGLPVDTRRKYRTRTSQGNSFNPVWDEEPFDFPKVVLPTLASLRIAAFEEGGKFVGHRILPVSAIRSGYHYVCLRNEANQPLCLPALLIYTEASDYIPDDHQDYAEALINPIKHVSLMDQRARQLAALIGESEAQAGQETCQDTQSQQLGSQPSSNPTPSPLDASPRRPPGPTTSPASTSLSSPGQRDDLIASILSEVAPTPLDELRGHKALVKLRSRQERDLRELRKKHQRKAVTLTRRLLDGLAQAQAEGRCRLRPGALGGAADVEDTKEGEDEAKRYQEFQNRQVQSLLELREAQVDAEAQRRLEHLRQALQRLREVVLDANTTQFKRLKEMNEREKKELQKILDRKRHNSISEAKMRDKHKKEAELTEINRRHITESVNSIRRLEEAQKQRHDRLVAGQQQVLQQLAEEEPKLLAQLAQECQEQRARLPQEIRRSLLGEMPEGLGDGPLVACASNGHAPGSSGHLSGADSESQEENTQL
IN multimer up – activates HIV-1 integrase multimerization in LEDGF counter-screen; AID 1053131; TR-FRET HIV-1 integrase multimerization, biochemical; activation, % at 7.7 µM; shares compounds with LEDGF integ inh; 2,000 tested, 17% active; in the data active means activation above about 8.9%
TR-FRET interf – counter-screen for LEDGF/p75 integration inhibitors: TR-FRET optical interference; TR-FRET optical interference counterscreen, HIV-1 IN multimerization; inhibition, % at 7.7 µM; shares compounds with LEDGF integ inh; AID 1053135; 2,000 tested, under 10 active;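 active means inhibition above the mean over all tested compounds plus 3 SD, which no compound reached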;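 further: 0% = integrase with antibodies and DMSO and 100% = antibodies without integrase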
LEDGF integ conf – LEDGF/p75-dependent HIV-1 integration inhibition, confirmation. AID 1053136. 2,000 tested, 36% active. shares compounds with LEDGF integ inh. inhibition, % at 3.7 µM. TR-FRET LEDGF/p75-dependent HIV-1 integration, biochemical; in the data active means inhibition above about 14%
* hit, by the source's call; i = inactive; . = not tested or not shown.

SMILES	PLC-gamma1 inh	LEDGF integ inh	MBD2 DNA inh	UHRF1 MBD2 ctr	PLCb3 inh	IN multimer up	TR-FRET interf	LEDGF integ conf
Cc1ccccc1NC(=O)C1CC(=O)N(c2ccc3c4c(cccc24)CC3)C1 (stereo not drawn)	0	-2	2	6	1	.	.	.
CC(=O)c1ccc(NC(=O)C(C)OC(=O)/C=C/c2ccco2)cc1 (stereo not drawn)	-11	19*	-8	6	-15	1	-6	3
CCC(=O)Nc1nc2ccccc2n1Cc1ccc(C)cc1	-1	14*	3	1	1	-1	3	13
Cc1ccc(C)c(OCCn2nnc3ccccc32)c1	-2	3	4	-2	-5	.	.	.
CCOC(=O)Cn1cc(CN2CCS(=O)(=O)N(Cc3ccc(C)cc3)C(C(=O)OC)C2)nn1 (stereo not drawn)	2	0	12	14	4	.	.	.
Cc1ccc(NC(=O)C[n+]2cc(-c3ccc(C)cc3)n3c2CCC3)cc1	7	-2	-8	1	-4	.	.	.
CCOc1cccc(-c2cc(=O)[nH][nH]2)c1	-3	29*	2	0	-10	2	-6	4
O=C(c1ccncc1)N1CC[C@H]2[C@H](CCCN2Cc2ccccc2)C1	2	1	0	-2	3	.	.	.
CN(C)c1ncnc2c1ncn2[C@H]1CN(Cc2cccnc2)C[C@@H](CO)O1	-1	52*	1	-1	-2	-1	5	-6
O=C(COC(=O)c1n[nH]c2ccccc12)Nc1ccccc1F	-4	1	-6	0	0	.	.	.
CCOC(=O)C1=C(N)n2c(s/c(=C\c3ccco3)c2=O)=C(C(=O)OC(C)C)C1c1ccco1 (stereo not drawn)	-97	51*	12	21*	-117	2	-6	-1
CCOC(=O)N1C(=O)C[C@](Sc2ccc(OC)cc2)(C(=O)N2CCN(C(C)=O)CC2)[C@H]1c1ccc(OC)cc1	0	-3	2	1	2	.	.	.
CC(C)(C)C(=O)OC12CCCN(C1)/C(=C/c1ccc(C#N)cc1)C2 (stereo not drawn)	0	1	-4	3	-2	.	.	.
Cc1cc(C)cc(C(=O)OCCN(C)C2CN(Cc3cn(Cc4ccccc4F)nn3)S(=O)(=O)C2)c1 (stereo not drawn)	1	1	3	8	3	.	.	.
COc1ccc(C2C(C(C)=O)=C(C)N=c3s/c(=C\c4ccco4)c(=O)n32)c(OC)c1 (stereo not drawn)	-12	15*	-2	-3	-19	-1	7	0
O=c1cc(-c2ccccc2)oc2cc(O)c(O)c(O)c12	-5	30*	8	12	-9	5	-27	26*
COc1ccccc1Nc1nnc(SCc2cc(=O)n3cc(C)ccc3n2)s1	-3	36*	-3	-1	-4	2	-8	-3
CC(C)NC[C@@H](O)c1ccc(O)c(O)c1	-11	16*	-7	-2	-9	4	-21	21*
C/C(=N\N=C(N)N)c1cc(Cl)ccc1Cl	-2	-5	2	4	-2	.	.	.
CN(c1cccc(NC(=O)c2ccc(N(C)S(=O)(=O)c3ccccc3)cc2)c1)S(C)(=O)=O	-1	1	-5	0	1	.	.	.
COCC(=O)N1CCC(Oc2ccc(C(=O)N3CCCCCC3)cc2)CC1	-3	28*	2	1	-1	-1	4	0
O=C(NCCNC(=O)c1ccco1)c1ccc(F)cc1	-1	-3	-1	4	-4	.	.	.
COc1ccc(OC)c(CCNC(=O)CN2C(=O)COc3ccc(S(=O)(=O)N4CCOCC4)cc32)c1	-2	-1	3	4	-11	.	.	.
COC(=O)C1=C(O)/C(=C\c2ccc(CNS(=O)(=O)c3ccc(Cl)cc3)o2)N=C1C	-44	53*	0	13	-67	5	-23	14*
COc1ccccc1-c1nnc(NC(=O)c2ccc(S(=O)(=O)N3CCOCC3)cc2)o1	-1	3	1	-2	-3	.	.	.
SMILES	PLC-gamma1 inh	LEDGF integ inh	MBD2 DNA inh	UHRF1 MBD2 ctr	PLCb3 inh	IN multimer up	TR-FRET interf	LEDGF integ conf
CC1(C)Cc2cccc(OC(=O)NCCc3ccc(F)cc3)c2O1	1	15*	0	-2	7	1	-5	-11
Cc1ccc2occ(/C=N/NC(=O)c3ccccc3O)c(=O)c2c1	-2	18*	-1	1	-9	0	0	24*
CCOC(=O)C(CC(=O)Nc1nc(C(C)=O)c(C)s1)C(C)c1ccccc1 (stereo not drawn)	3	18*	3	1	-4	1	-4	-5
Cn1c(=O)c2cccnc2c(=O)n1C	3	-3	1	3	-1	.	.	.
CCOC(=O)C1=C(c2ccccc2)N=c2s/c(=C\c3ccco3)c(=O)n2C1c1cccs1 (stereo not drawn)	-7	16*	5	8	-14	1	-7	23*
COc1cc(OC)nc(Nc2nc(C(N)c3ccccc3Cl)cs2)n1 (stereo not drawn)	3	5	2	-2	0	.	.	.
COC(=O)C1CN(CCO)CCS(=O)(=O)N1Cc1cccc(Cl)c1 (stereo not drawn)	0	-1	2	-2	-2	.	.	.
CCn1c(COc2ccc(C)cc2)nnc1SCc1cccc(C(F)(F)F)c1	-2	0	-2	-1	-11	.	.	.
CC(=O)c1c(C)[nH]c(C(=O)OCC(=O)Nc2cccnc2Cl)c1C	0	24*	8	2	2	-3	12	3
O=C(CCC(=O)c1ccccc1)Nc1ccccc1	8	14*	1	3	5	0	2	-1
O=C1CC(c2ccco2)CC(O)=C1C=Nc1cc(Cl)cc(Cl)c1 (stereo not drawn)	-1	45*	8	33*	-10	0	2	0
COC(=O)[C@]12C[C@H](CC(=O)NCc3ccc(C)o3)C(=O)N(Cc3cccc4ccccc34)C1=C[C@H](C(C)(C)C)O[C@@H]2C	1	2	-2	-1	3	.	.	.
CN(C1=C(N2CCCCC2)C(=O)c2ccccc2C1=O)c1ccccc1	5	16*	9	5	0	2	-11	3
COc1ccc(/C=C2/CN(Cc3ccc(OC)cc3OC)C3=NC(c4ccc5ccccc5c4)CC(=O)N32)cc1 (stereo not drawn)	-78	2	3	1	-117	.	.	.
CC[C@@]1(O)C(=O)OCc2c1cc1n(c2=O)Cc2cc3c(N)cccc3nc2-1	-107	23*	-11	-1	-146	14*	-50	10
NC(=Nc1cccc(F)c1)NC(=O)OCc1ccccc1	0	3	-1	0	3	.	.	.
